Screens (PubChem)
A selection: hits, their analogues and other compounds. The true share with any hit is near 1.6%.
KCNQ2 pot: KCNQ2 (rat) channel potentiation. O88943. CHO-K1 KCNQ2, FluxOR thallium flux fluorescence; stronger effect = higher value. B-score at 10 µM. 310,000 tested, 0.54% active. AID 2239;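 active = fluorescence ratio B-score at least 3 SD of library B-scores, with initial fluorescence B-score within 3 of them, cut at about 5.3 in these data; same plate scores as AID 2156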;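 also: B-score of peak minus minimum over baseline fluorescence ratio after K+ and Tl+ stimulus; positive B-score means potentiation of KCNQ2 with more thallium influx and brighter signal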
KCNQ2 block: blocks the rat KCNQ2 potassium channel; O88943; AID 2156; 310,000 tested, 1.1% active; CHO-K1 KCNQ2, FluxOR thallium flux, 20 min; stronger effect = lower value; B-score at 10 µM;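 active = fluorescence ratio B-score at most minus 3 library SDs, with starting brightness B-score within 2 library SDs, cut at about -5.5 in these data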
* hit, by the source's call; i = inactive; · = no result shown.

SMILES	KCNQ2 pot	KCNQ2 block
Cn1c(=O)c(=O)n(C)c2cc(N3CCCC3)c(NS(=O)(=O)c3ccc(Cl)cc3)cc21	·	i
Cc1nnc(NS(=O)(=O)c2ccc(Br)cc2)s1	·	i
COc1ccc(C(=O)N2c3ccccc3C=CC2C#N)cc1 (centres undefined)	0.44	i
O=S(=O)(c1ccccc1)c1cnc(-c2ccccc2)nc1N1CCCCC1	·	i
COc1ccc(CN(CC(O)COc2cccc3[nH]cc(C)c23)C(C)(C)C)cc1 (centres undefined)	-5.9	-5.9*
O=C(CN(C(=O)c1cc2c(s1)CCC2)C1CCCC1)NCc1cccs1	-7.1	-7.1*
c1ccc2[nH]c(Cn3nnc4ccccc43)nc2c1	0.08	i
CC1CCCN(C(=O)CN2C(=O)CSc3ccc(S(=O)(=O)N4CCOCC4)cc32)C1 (centres undefined)	·	i
COc1ccc(-c2nc(CN(C)C(C)c3ccon3)c(C)o2)c(C)c1C (centres undefined)	·	i
CS(=O)(=O)N1CCN(c2ccc(NC(=S)NC(=O)c3cccs3)cc2)CC1	·	i
O=C(Nc1nc2ccc(F)cc2s1)c1ccccn1	16*	i
O=C(NNC(=S)NC1CCCCC1)c1cccs1	0.02	i
Cn1nc(-c2ccccn2)nc2c(=O)n(C)c(=O)nc1-2	7.4*	i
O=C(c1cccc(C(F)(F)F)c1)N1CCc2c([nH]c3ccccc23)C1C(F)(F)F (centres undefined)	2.5	i
O=C(NCc1cccnc1)Nc1cccc(C(F)(F)F)c1	1.4	i
CCCCN1CCCC1CNC(=O)c1cc(C#N)c2ccccc2c1OC (centres undefined)	0.8	i
Cc1cccc(C(=O)c2cnc3ccccc3c2-c2ccccc2)c1	-6.4	-6.4*
COCCn1c(C)cc(/C=C(\C#N)C(=O)OCC(=O)N(C)c2c(N)n(Cc3ccccc3)c(=O)[nH]c2=O)c1C	0.81	i
Cc1ccc2nc(-c3cccc(Br)c3)cc(C(=O)NC3=NCCS3)c2c1	-7.3	-7.3*
C[C@H](NC(=O)C1CCN(C(=O)[C@H](Cc2ccccc2)NC(=O)OC(C)(C)C)CC1)C(=O)O	·	i
Cc1cccc(Oc2c(C=O)c3ccccc3n2C)c1	-6.5	-6.5*
O=C(CN1C(=O)COc2ccc(Cl)cc21)NC1CC1	·	i
CN(c1ccc(OCC(=O)Nc2nc3ccccc3s2)cc1)S(=O)(=O)c1ccccc1	·	i
COC(=O)c1c(-c2ccccc2)csc1NC(=O)CSc1ncnc2sc(C)c(C)c12	-5.6	-5.6*
CCOC(=O)c1cnc2ccc(C(=O)OC)cc2c1NCCc1ccc(OC)c(OC)c1	·	i
SMILES	KCNQ2 pot	KCNQ2 block
CC(C)(C)n1nnnc1C(c1ccc(Cl)cc1)N(Cc1cccnc1)Cc1ccco1 (centres undefined)	-6.2	-6.2*
CC1=Nc2ccccc2/C1=C/c1nc(-c2ccc(C)s2)oc1O	·	i
Cc1ccc(NC(=O)c2ccccc2N(C)S(C)(=O)=O)cc1C	1.2	i
Oc1c(Br)cc(Br)cc1C=Nc1ccc2c(c1)OCO2	9.8*	i
N#C[C@H]1[C@H](c2ccccc2)[C@](C#N)(C(=O)c2ccccc2)[C@@H]2C=Cc3ccccc3N21	-8.6	-8.6*
COc1ccc(OCC(=O)Nc2c(C(=O)N(CCN(C)C)Cc3ccco3)oc3ccccc23)cc1	·	i
CC1(C)CC(=O)C(C(C#Cc2ccccc2)C2=C(O)CC(C)(C)CC2=O)=C(O)C1	-5.7	-5.7*
COc1c(F)c(F)c(C(=O)Nc2c(C)cc(Br)cc2C)c(F)c1F	0.01	i
Clc1ccc(-c2c(C3=NCCCN3)nnn2-c2ccc(Cl)cc2)cc1	1.9	i
CCOc1ccccc1N=NC1C(=O)N(C(N)=S)N=C1C (centres undefined)	1.7	i
Cc1ccnc(NC(=O)c2ccc(S(=O)(=O)N3CCC(C)CC3)cc2)c1	·	i
O=C(CCNS(=O)(=O)c1ccc(Br)s1)NCc1ccc2c(c1)OCO2	2.9	i
Cc1cc(NC(=O)CSc2nnc(CNC(=O)c3ccc(C(C)(C)C)cc3)o2)no1	-6.4	-6.4*
O=C(COc1ccccc1)NCC(c1ccco1)N1CCN(c2ccccc2F)CC1 (centres undefined)	-7	-7*
Fc1ccc2nc(Nc3nc4c(F)cccc4s3)sc2c1	14*	i
CCOC(=O)c1c(NC(=O)c2cc3n(n2)C(C(F)(F)F)CC(c2cccs2)N3)sc(C)c1C (centres undefined)	1.5	i
Clc1ccc(Cc2nnc(-c3ccccc3Br)o2)cc1	-5.9	-5.9*
C=CCN(c1ccccc1OC)S(=O)(=O)c1cccc(C(=O)OCC(=O)c2c[nH]c3ccccc23)c1	6.7*	i
O=C(c1cnn2c(C(F)F)cc(-c3ccccc3)nc12)N1CCc2ccccc2C1	-6.3	-6.3*
CCN(CC(=O)Nc1ccc(NC(C)=O)cc1)C(=O)/C=C/c1ccc2c(c1)OCO2	·	i
CCCc1cc(=O)oc2cc(OCC(=O)NC3CC(C)(C)NC(C)(C)C3)ccc12	1.3	i
CSc1ccc(CN2CCCN(C)CC2)cc1	·	i
Cc1ccc(C(C(=O)NC2CCCC2)N(CCCO)C(=O)Cn2nnc(-c3ccc(C)o3)n2)cc1 (centres undefined)	1.6	i
Cc1c(NC2=NC3(CCCCC3)Cc3ccccc32)c(=O)n(-c2ccccc2)n1C	0.57	i
Cc1ccc(S(=O)(=O)N2CCCCC2)cc1C(=O)Nc1ccc(S(=O)(=O)Nc2ncccn2)cc1	·	i
SMILES	KCNQ2 pot	KCNQ2 block
O=C(NCCc1c[nH]c2ccccc12)c1cc2sccc2n1Cc1ccccc1	-6.5	-6.5*
Cc1ccc(OC(=O)c2ccc(Cl)c([N+](=O)[O-])c2)cn1	0.09	i
CCN(CC)S(=O)(=O)c1ccc(NC(=O)COC(=O)CNS(=O)(=O)/C=C/c2ccccc2)cc1	·	i
CSc1ccc(-c2sc(Nc3cccc4ccccc34)n[n+]2-c2ccccc2)cc1	-5.6	-5.6*
Cc1cc(C(=O)CSc2nc3ccccc3[nH]2)c(C)n1CC1CCCO1 (centres undefined)	-5.6	-5.6*
Cc1cc(C)c(S(=O)(=O)NC2CC(C)(C)NC(C)(C)C2)cc1Br	·	i
O=C(OCCNC(=O)c1ccc2ccccc2n1)c1ccc(F)cc1	-7.3	-7.3*
CCCCn1c(=N)n(CC(O)COc2ccc(C)cc2)c2ccccc21 (centres undefined)	·	i
Cc1ccccc1CSc1ccc(-c2ccc3c(c2)OCO3)nn1	-5.8	-5.8*
Cc1nc2c(c(=O)c3ccccc3n2C)c(=O)n1C1CCCCCC1	0.08	i
COc1ccc(CN2CCC(Cc3ccccc3)CC2)cc1OC	0.03	i
CCOC(=O)C1CCN(Cc2cccc(Oc3ccc(Cl)cc3)c2)CC1	·	i
O=C(Cn1cnc([N+](=O)[O-])n1)c1ccc(O)c(O)c1	·	i
Cc1cc(C)n(-c2nc(NCCN(C)C)c3c4c(sc3n2)COC(C)(C)C4)n1	1.7	i
N#C/C(C(=O)Nc1ccc(Cl)cc1)=C(/S)Nc1ccccc1	·	i
O=C(CSc1nnc(COc2ccc(F)cc2)o1)N1c2ccccc2CCc2ccccc21	-6.6	-6.6*
CC1CCCCN1C(=O)COC(=O)c1cc([N+](=O)[O-])ccc1N (centres undefined)	1.4	i
